# Experiments:
# Assay in all cases: DAPPL (digital affinity profiling via proximity ligation, sequencing); 10 mM Tris-HCl pH 7.5, 50 mM NaCl, 1 mM DTT, 4% glycerol, room temperature, 30 min; GST-TFs on glutathione beads, 16-mer random dsDNA library, 0.1% formaldehyde crosslink after washing; high values mean tight binding
# Details in all cases: protein: recombinant; tags: N-terminal GST; dsDNA, one strand shown
# FLI1 = biological target: T1, FLI1 (Homo sapiens, UniProt Q01543 1-452)
# T1 sequence: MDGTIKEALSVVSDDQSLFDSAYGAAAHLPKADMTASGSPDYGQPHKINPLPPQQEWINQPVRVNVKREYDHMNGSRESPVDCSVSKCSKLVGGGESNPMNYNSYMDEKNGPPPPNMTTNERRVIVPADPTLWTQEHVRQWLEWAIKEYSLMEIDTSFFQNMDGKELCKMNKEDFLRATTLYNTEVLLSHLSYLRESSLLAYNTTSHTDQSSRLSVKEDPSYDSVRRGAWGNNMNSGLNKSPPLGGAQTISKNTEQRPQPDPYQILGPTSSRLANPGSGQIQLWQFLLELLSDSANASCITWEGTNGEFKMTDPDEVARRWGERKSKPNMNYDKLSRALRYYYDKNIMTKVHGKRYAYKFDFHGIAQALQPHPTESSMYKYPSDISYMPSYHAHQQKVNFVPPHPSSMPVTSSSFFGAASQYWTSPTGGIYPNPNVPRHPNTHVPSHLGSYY
# Outline: (§1)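 Yeast served to express human transcription factors as GST fusions, which were then captured on glutathione beads and labelled with DNA barcodes. Pooled with a tag-only sample, they were incubated with 200 nmole of a 16-mer random double-stranded DNA library for 30 min at room temperature in Tris/NaCl/DTT/glycerol buffer, washed, crosslinked with 0.1% formaldehyde, ligated by proximity, amplified by PCR and sequenced. Dividing each hexamer's read frequency for a factor by its frequency for the tag-only sample gives the binding signal.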
# ELF1 = ELF1 (Homo sapiens, UniProt P32519 1-619)
# ELF1, sequence (P32519 whole entry): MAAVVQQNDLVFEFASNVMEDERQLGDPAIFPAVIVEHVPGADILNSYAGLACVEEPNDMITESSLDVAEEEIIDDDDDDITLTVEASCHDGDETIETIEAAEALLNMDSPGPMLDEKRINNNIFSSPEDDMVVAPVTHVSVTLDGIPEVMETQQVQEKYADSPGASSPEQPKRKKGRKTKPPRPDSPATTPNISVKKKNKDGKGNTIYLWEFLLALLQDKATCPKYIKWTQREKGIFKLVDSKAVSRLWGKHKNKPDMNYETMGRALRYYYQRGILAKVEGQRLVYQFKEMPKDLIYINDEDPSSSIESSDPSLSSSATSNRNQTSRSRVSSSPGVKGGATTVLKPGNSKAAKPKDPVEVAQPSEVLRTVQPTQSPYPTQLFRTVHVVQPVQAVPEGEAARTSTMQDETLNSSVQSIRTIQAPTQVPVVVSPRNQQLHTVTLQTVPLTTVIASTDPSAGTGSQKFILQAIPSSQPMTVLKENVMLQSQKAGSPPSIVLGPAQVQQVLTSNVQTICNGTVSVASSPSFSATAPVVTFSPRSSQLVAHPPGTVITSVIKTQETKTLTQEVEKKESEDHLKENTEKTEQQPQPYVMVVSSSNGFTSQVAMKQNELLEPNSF
# Outline: as §1
# SPIB = SPIB (Homo sapiens, UniProt Q01892 1-262)
# SPIB, sequence (Q01892 whole entry): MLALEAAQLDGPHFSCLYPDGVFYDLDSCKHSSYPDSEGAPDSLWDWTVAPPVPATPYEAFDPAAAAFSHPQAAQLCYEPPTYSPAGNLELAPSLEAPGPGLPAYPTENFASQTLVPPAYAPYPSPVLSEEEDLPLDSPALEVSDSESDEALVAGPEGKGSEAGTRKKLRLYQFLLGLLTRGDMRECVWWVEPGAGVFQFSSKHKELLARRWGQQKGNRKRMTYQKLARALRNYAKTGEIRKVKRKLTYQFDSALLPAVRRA
# Outline: as §1
# SPIC = biological target: T2, SPIC (Homo sapiens, UniProt Q8N5J4 1-248)
# T2 sequence: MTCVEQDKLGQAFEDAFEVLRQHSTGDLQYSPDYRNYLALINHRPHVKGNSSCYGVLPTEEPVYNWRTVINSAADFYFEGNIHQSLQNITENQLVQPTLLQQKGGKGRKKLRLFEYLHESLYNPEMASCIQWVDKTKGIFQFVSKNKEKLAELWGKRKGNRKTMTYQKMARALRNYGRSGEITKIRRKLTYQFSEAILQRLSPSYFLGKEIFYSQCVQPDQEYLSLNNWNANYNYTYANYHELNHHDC
# Outline: as §1
# ELF4 = ELF4 (Homo sapiens, UniProt Q99607 1-663)
# ELF4, sequence (Q99607 whole entry): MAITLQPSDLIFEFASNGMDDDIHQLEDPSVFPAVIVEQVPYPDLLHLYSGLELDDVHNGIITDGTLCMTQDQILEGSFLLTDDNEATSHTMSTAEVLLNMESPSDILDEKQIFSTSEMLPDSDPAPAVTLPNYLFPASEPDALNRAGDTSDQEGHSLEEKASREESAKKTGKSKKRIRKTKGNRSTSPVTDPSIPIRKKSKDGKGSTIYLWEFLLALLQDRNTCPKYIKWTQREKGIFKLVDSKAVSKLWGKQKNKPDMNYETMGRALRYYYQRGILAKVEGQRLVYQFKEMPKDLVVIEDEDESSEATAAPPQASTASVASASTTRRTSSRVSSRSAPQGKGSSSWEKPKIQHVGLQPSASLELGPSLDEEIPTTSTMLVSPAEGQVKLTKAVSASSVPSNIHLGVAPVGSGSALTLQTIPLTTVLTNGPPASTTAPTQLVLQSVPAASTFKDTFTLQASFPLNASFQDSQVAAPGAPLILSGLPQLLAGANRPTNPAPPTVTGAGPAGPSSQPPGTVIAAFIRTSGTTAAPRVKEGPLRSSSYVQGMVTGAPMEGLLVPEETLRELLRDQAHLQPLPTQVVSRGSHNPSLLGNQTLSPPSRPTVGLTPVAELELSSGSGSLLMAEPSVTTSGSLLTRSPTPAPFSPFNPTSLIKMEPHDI
# Outline: as §1
# ELF3 = biological target: T3, ELF3 (Homo sapiens, UniProt P78545 1-371)
# T3 sequence: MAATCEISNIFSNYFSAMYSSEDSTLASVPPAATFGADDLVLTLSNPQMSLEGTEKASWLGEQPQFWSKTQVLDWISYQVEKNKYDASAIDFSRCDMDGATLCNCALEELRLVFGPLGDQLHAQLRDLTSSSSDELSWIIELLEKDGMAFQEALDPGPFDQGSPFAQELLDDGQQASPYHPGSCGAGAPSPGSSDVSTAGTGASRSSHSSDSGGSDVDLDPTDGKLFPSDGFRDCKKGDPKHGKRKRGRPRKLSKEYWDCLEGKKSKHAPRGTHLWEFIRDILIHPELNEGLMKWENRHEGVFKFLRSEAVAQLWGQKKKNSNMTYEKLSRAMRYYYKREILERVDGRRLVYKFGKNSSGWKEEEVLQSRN
# Outline: as §1
# ERF = biological target: T4, ERF (Homo sapiens, UniProt P50548 1-548)
# T4 sequence: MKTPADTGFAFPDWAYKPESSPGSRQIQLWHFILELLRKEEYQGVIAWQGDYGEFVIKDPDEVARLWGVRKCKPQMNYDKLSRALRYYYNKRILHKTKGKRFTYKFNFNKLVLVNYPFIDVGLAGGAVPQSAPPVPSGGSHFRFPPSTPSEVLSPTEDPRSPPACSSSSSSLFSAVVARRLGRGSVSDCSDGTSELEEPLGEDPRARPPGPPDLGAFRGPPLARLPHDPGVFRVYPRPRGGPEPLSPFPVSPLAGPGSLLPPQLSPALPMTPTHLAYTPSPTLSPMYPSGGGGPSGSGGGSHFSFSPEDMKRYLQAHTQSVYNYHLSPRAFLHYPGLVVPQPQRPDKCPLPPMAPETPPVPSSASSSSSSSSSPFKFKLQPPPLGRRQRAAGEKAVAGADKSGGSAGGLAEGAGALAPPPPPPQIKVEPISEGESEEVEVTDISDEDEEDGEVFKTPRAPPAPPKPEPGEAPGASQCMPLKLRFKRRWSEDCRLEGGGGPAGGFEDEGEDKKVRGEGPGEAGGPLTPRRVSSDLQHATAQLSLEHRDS
# Outline: as §1
# ETV7 = biological target: T5, ETV7 (Homo sapiens, UniProt Q9Y603 1-341)
# T5 sequence: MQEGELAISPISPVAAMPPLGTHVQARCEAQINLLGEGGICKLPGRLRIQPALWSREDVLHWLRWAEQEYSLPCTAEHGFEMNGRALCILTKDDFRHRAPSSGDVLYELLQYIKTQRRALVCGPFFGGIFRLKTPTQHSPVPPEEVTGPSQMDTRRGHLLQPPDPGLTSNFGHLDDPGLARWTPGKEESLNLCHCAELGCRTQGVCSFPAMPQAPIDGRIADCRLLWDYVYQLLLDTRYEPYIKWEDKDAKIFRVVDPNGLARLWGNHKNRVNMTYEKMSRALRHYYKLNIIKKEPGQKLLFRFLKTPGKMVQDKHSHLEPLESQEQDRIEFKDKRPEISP
# Outline: as §1
# ETV6 = ETV6 (Homo sapiens, UniProt P41212 1-452)
# ETV6, sequence (P41212 whole entry): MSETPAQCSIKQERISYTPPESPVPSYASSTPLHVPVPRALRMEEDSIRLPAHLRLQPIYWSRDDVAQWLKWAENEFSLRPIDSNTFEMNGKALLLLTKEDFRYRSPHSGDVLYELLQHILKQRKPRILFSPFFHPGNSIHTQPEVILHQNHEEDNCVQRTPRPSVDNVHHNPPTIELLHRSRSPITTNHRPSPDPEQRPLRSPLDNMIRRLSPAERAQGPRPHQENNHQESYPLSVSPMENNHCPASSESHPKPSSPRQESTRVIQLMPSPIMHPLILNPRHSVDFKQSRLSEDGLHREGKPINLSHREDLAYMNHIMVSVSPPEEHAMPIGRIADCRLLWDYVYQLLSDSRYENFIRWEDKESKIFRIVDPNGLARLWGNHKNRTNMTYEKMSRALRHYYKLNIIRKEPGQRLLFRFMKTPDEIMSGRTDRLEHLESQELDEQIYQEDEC
# Outline: as §1
# GABPA = biological target: T6, GABPA (Homo sapiens, UniProt Q06546 1-454)
# T6 sequence: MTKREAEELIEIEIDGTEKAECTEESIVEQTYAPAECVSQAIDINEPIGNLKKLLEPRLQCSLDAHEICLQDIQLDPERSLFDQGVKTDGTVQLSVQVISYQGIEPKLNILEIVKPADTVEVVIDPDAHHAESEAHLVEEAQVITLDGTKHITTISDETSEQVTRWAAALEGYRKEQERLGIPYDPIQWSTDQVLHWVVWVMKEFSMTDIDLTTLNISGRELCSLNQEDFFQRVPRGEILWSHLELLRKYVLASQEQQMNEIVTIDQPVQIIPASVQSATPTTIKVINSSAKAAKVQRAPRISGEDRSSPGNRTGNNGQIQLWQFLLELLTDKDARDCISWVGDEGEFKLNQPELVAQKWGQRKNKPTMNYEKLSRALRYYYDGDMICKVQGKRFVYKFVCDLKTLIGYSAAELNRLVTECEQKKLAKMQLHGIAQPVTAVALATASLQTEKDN
# Outline: as §1
# ERG = biological target: T7, ERG (Homo sapiens, UniProt P11308 1-479)
# T7 sequence: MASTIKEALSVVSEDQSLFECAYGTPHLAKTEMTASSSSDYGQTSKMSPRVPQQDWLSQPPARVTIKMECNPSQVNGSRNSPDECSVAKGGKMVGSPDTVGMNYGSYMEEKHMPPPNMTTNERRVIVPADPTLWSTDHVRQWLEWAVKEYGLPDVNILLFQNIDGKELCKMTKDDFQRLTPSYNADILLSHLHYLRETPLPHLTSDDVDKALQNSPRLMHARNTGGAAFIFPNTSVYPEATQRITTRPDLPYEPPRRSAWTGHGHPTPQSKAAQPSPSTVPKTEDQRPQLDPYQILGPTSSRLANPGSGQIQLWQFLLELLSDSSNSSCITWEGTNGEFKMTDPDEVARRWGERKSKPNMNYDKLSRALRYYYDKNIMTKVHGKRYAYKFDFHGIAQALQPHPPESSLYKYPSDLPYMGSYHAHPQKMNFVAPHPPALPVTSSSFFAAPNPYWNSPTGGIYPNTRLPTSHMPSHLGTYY
# Outline: as §1
# SPI1 = SPI1 (Homo sapiens, UniProt P17947 1-270)
# Outline: as §1
# ELK4 = biological target: T8, ELK4 (Homo sapiens, UniProt P28324-2 1-405)
# T8 sequence: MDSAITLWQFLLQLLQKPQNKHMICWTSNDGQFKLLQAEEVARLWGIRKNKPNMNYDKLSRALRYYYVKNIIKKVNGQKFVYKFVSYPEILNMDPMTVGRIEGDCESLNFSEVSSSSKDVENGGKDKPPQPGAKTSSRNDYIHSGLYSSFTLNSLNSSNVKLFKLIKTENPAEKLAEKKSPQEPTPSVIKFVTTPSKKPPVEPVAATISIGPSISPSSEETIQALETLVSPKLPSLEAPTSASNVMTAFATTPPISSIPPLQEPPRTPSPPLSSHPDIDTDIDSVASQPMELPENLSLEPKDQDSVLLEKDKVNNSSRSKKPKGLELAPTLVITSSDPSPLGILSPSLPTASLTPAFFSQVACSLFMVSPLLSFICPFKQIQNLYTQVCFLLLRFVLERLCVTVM
# Outline: as §1
# ETV2 = biological target: T9, ETV2 (Homo sapiens, UniProt O00321 1-342)
# T9 sequence: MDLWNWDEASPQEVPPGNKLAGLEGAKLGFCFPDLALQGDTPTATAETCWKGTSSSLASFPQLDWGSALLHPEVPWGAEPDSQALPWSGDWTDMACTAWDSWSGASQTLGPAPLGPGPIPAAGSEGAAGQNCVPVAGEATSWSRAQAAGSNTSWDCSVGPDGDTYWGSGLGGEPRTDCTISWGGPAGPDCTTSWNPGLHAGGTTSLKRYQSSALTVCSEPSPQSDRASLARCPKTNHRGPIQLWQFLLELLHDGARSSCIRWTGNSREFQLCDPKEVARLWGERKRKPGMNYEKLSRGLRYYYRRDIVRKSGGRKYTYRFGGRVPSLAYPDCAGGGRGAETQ
# Outline: as §1
# ETV1 = ETV1 (Homo sapiens, UniProt P50549 1-477)
# ETV1, sequence (P50549 whole entry): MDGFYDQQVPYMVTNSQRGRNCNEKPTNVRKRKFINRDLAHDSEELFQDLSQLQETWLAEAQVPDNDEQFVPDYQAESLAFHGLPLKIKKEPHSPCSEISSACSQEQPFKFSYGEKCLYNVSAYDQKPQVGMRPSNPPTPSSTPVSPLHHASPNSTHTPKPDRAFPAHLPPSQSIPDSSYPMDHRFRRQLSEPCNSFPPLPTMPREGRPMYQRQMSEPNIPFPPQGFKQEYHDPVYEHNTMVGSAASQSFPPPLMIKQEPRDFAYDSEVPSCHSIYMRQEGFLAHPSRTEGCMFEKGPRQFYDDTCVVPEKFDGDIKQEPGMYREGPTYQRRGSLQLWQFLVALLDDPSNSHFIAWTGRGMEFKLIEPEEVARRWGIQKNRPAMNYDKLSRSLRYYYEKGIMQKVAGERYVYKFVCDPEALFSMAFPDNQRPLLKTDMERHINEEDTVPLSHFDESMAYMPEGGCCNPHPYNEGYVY
# Outline: as §1
# ETV3L = biological target: T10, ETV3L (Homo sapiens, UniProt Q6ZN32 1-361)
# T10 sequence: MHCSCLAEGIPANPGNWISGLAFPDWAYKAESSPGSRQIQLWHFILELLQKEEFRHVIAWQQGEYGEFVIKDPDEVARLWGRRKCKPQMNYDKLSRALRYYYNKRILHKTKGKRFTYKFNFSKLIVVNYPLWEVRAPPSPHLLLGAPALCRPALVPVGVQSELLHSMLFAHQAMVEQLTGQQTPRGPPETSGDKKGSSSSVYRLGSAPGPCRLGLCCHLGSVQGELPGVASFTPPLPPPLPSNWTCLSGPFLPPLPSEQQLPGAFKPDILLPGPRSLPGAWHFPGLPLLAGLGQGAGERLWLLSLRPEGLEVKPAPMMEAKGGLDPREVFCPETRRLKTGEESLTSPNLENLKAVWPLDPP
# Outline: as §1
# ETV3 = biological target: T11, ETV3 (Homo sapiens, UniProt P41162-2 1-143)
# T11 sequence: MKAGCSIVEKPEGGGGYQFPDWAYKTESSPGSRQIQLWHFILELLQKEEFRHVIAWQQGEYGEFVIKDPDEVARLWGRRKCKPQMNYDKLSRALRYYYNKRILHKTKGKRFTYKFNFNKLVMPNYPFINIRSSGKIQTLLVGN
# Outline: as §1
Sequence,binding signal (FLI1),binding signal (ELF1),binding signal (SPIB),binding signal (SPIC),binding signal (ELF4),binding signal (ELF3),binding signal (ERF),binding signal (ETV7),binding signal (ETV6),binding signal (GABPA),binding signal (ERG),binding signal (SPI1),binding signal (ELK4),binding signal (ETV2),binding signal (ETV1),binding signal (ETV3L),binding signal (ETV3)
AATGTG,"1.04 fold enrichment (6-mer frequency, TF over GST control)","1 fold enrichment (6-mer frequency, TF over GST control)","1 fold enrichment (6-mer frequency, TF over GST control)","1.02 fold enrichment (6-mer frequency, TF over GST control)","1.03 fold enrichment (6-mer frequency, TF over GST control)","1.07 fold enrichment (6-mer frequency, TF over GST control)","1.01 fold enrichment (6-mer frequency, TF over GST control)","1.02 fold enrichment (6-mer frequency, TF over GST control)","1.01 fold enrichment (6-mer frequency, TF over GST control)",,,,,,,,
TGTCAA,"1.02 fold enrichment (6-mer frequency, TF over GST control)","1.05 fold enrichment (6-mer frequency, TF over GST control)","1.02 fold enrichment (6-mer frequency, TF over GST control)",,"1.08 fold enrichment (6-mer frequency, TF over GST control)","1.15 fold enrichment (6-mer frequency, TF over GST control)","1.07 fold enrichment (6-mer frequency, TF over GST control)",,"1.04 fold enrichment (6-mer frequency, TF over GST control)","1.01 fold enrichment (6-mer frequency, TF over GST control)","1.05 fold enrichment (6-mer frequency, TF over GST control)","1 fold enrichment (6-mer frequency, TF over GST control)","1.11 fold enrichment (6-mer frequency, TF over GST control)","1 fold enrichment (6-mer frequency, TF over GST control)","1.06 fold enrichment (6-mer frequency, TF over GST control)","1.07 fold enrichment (6-mer frequency, TF over GST control)","1.08 fold enrichment (6-mer frequency, TF over GST control)"

# — article PMC7862700, “An all-to-all approach to the identification of sequence-specific readers for epigenetic DNA modifications on cytosine”
